Reference: publication PMC5540273 (PLoS ONE, 2017)

tested on: CDK2; settings: concentration: 1 μM,replicates: in singlicate; n = 1
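Note: KINOMEscan kinase panel screen.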

SMILES	%Inh [%]
Cc1n[nH]c2ccc(-c3cc(OC[C@@H](N)Cc4ccccc4)cnc3-c3ccoc3)cc12.O=C(O)C(F)(F)F.O=C(O)C(F)(F)F [GSK507358]	0
CC(C)Nc1cc(-c2ccc3c(N)n[nH]c3c2)nc(N)n1 [GSK2221681]	21
CNC(=O)c1ccccc1Sc1ccc2c(/C=C/c3ccccn3)n[nH]c2c1	1
Cl.Cl.NC[C@H](Cc1ccc(C(F)(F)F)cc1)NC(=O)c1cc(Br)c(-c2ccnc3[nH]ccc23)s1 [GSK1487252]	3
Cl.Cl.Nc1nc(-c2ccc3c(N)n[nH]c3c2)cc(N2CCCC(NC(=O)c3ccccc3)C2)n1 (stereo not drawn) [GSK2286775]	0
O=C(NCCCN1CCOC1=O)c1cnc(NCc2cc(Cl)ccc2Cl)nc1NC1CCCC1	0
Cc1ccc(-n2nc(C(C)(C)C)cc2NC(=O)Nc2ccc(OCCN3CCOCC3)c3ccccc23)cc1 [GW839464]	0
Cc1cc(C(=O)Nc2ccc(Oc3ccc4nc(NC(=O)C5CC5)cn4n3)cc2)nn1-c1ccccc1	0
C=CC(=O)Nc1cc2c(Nc3ccc(F)c(Cl)c3)ncnc2cc1OCCCN1CCOCC1 [GW781483]	0
Cc1cc2cn[nH]c2cc1-c1cccc2c(N)c(C(N)=O)nnc12	24
C[C@@H]1CCN(C(=O)CC#N)C[C@@H]1N(C)c1ncnc2[nH]ccc12	0
CC(C)N1C(=O)Cc2cc(Nc3ncc(C(F)(F)F)c(NCc4cccc(S(C)(=O)=O)c4)n3)ccc21	0
